The nature of assay [1]: inhibitors of TNFa-induced NFkB p65 translocation, primary screen, imaging, HUVEC, MLSMR starter and 10KST1 sets (AID 438;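 active means inhibition above 20% together with a positive visual image hit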;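 further: compound added about 3h40 before a 20 min TNFalpha stimulation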;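 on inhibition: signal is the nuclear over cytoplasmic p65 intensity ratio per well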). The note with it: HUVEC TNFa-induced p65 nuclear translocation; cell count: measured here: nuclei count (cytotoxicity indicator), at 2.08 µM; inhibition: at 2 µM, stronger effect = higher value, 0% TNFa-plus-vehicle, 100% no-TNFa wells.
Assay [2] in a line: inhibitors of mutant huntingtin aggregation, primary screen, imaging, exon1htt(103Q)mCFP cells, high-content imaging (AID 483;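 active means visual image review flags a hit and inhibition of aggregation exceeds 20%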;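 further: compound exposure lasted 3 days before fixation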;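 on nuclei count: percent of the per-plate median nuclei count of sample wells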). The following applies: exon1htt(103Q)mCFP cell line, aggregate imaging, at 2 µM; inhibition of aggregation: stronger effect = higher value; nuclei count: measured here: cell count, toxicity.
A short description of assay [3]: inhibitors of E-selectin induction by TNFa, primary screen, imaging, HUVEC, immunofluorescence, MLSMR starter and 10KST1 sets (AID 487;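 active means visually confirmed hit in the image check and inhibition above 20%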;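 on inhibition: signal is fraction of cell area covered by stained E-selectin grains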;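 on nuclei count: 100% = median nuclei count of all wells on the same plate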). The note with it: HUVEC TNFalpha-induced E-selectin immunofluorescence imaging, at 2 µM; inhibition: stronger effect = higher value; nuclei count: measured here: cell number, toxicity.
A short description of assay [4]: DUSP6 inhibitors restoring Erk phosphorylation by chemical complementation, primary imaging in DUSP6-transfected HeLa (AID 609;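 active means compounds giving at least 50% inhibition in the cell-based MKP-3 phosphatase rescue imaging test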;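 on inhibition: phospho-Erk level distribution per well compared with pooled transfected vehicle control wells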). The following applies: HeLa MKP-3 transfected, phospho-Erk imaging KS statistic, at 10 µM, cells stimulated with TPA for 15 min.
The target of assay [5] is Dual specificity protein phosphatase 6 (Homo sapiens) (UniProt Q16828). The description is as above. The note with it: HeLa MKP-3 transfected, phospho-Erk imaging KS statistic; at 10 µM; stronger effect = higher value; cells stimulated with TPA for 15 min.
Assay [6] deals with Voltage-gated potassium channel subunit beta-2 (Rattus norvegicus) (UniProt P62483). As to the kind of experiment: KvBeta enzyme negative modulators, primary screen, biochemical, NADPH fluorescence (AID 622;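 active means fluorescence slope higher than the sample average by over 3 SD, cut at about -0.22 in these data, passing the limit was not always enough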;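 further: slope of raw intensity against log time taken from 70 to 1610 s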). The following applies: recombinant KvBeta, 4-cyanobenzaldehyde reduction, at 10 µM, stronger effect = higher value.
The target is the same in assay [7]. The assay is described as follows: KvBeta positive modulators, primary screen, biochemical, NADPH fluorescence (AID 623;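 active means NADPH fluorescence slope more negative than the mean of all samples by about 3 SD, 99.7% confidence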;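 further: fluorescence intensity change per second fitted from 20 to 320 s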). The following applies: Recombinant KvBeta, NADPH fluorescence decrease slope, 10 min; at 10 µM; stronger effect = lower value.
For assay [8], the target named is Alpha-2C adrenergic receptor (Homo sapiens) (UniProt P18825). The assay is described as follows: modulators of alpha2C/GIRK thallium flux, primary screen, cell-based, HEK293 alpha2C/GIRK1/2 (AID 624;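 active means fluorescence slope after compound addition differing from the mean of all screened samples at 99.7% confidence, in either direction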;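 further: slope of fluorescence ratio to pre-addition baseline per second over 15 to 24 s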). The note with it: thallium flux BTC fluorescence, at 10 µM, actives lie on both sides.
A short description of assay [9]: inhibitors of larval lipid processing in zebrafish, primary screen, whole organism, PED6 fluorescence, gall bladder and intestine (AID 686;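 active means a full or partial loss of lipid-probe fluorescence in the fish gall bladder, intestine or both, judged by eye; inactive means no fluorescence loss, or compound toxic to the fish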;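 further: larvae 5 to 7 days old with five fish per well; signal comes from phospholipase A2 cleavage of quenched PED6 carried via bile; overnight exposure to compound and PED6 before scoring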). The following applies: Zebrafish larvae PED6 lipid processing, fluorescence scoring; screened at 20 µM (by protocol).
The nature of assay [10]: inhibitors of Chlamydomonas gravitaxis, primary screen, whole organism, Chlamydomonas reinhardtii, WT vs cilia-less mutant, absorbance, 96-well (AID 463189).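 Further: 0% = wild type cc124 cells in DMSO and 100% = ciliumless bld1 mutant cells.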 The following applies: OD600 absorbance, 2 days, at 10 µM, stronger effect = higher value.
Assay [11] in a line: inhibitors of Sendai virus-induced IRF3 signaling, primary screen, TLR/RLR signaling modifier project, cell-based, Sendai virus stimulus, luciferase, 10K MLSCN set (AID 602276;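 active means inhibition at or above 50% at 10 µM; inactive means inhibition below 50%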;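 further: firefly luciferase from ISG56 promoter only with Renilla not read in this screen; 0% = Sendai virus plus DMSO and 100% = medium plus DMSO without virus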). The following applies: HEK293 RL24 IRF3 luciferase reporter, at 10 µM, stronger effect = higher value. (In a reporter assay the amount or activity of a reporter protein is the signal.)
The nature of assay [12]: inhibitors of poly I:C-induced TLR3 signaling, primary screen, cell-based, poly I:C stimulus, luciferase, 10K MLSCN set (AID 602277;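 active means inhibition of the reporter signal at or above 50%; inactive means inhibition below 50%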). The note with it: HEK293-TLR3 RL24 IRF3 luciferase reporter, at 10 µM, stronger effect = higher value.
[13] abbreviates: measured here: cell density z-score.
The mark [14] stands for this setting: measured here: nuclear c-Myc green intensity z-score.
[15] abbreviates: measured here: nuclear pErk red intensity z-score, stronger effect = higher value.

Values joined by “and” are separate entries in the source; they are usually repeats but may differ in a detail not shown here. Equal values may be shown once. Active and inactive are the calls of the source.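 How the source made its calls, unless noted: active means inhibition at or above 50% relative to wild type and mutant plate controls; inactive means inhibition below 50%.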

Sequence of Alpha-2C adrenergic receptor (Homo sapiens) (P18825 whole entry, looked up): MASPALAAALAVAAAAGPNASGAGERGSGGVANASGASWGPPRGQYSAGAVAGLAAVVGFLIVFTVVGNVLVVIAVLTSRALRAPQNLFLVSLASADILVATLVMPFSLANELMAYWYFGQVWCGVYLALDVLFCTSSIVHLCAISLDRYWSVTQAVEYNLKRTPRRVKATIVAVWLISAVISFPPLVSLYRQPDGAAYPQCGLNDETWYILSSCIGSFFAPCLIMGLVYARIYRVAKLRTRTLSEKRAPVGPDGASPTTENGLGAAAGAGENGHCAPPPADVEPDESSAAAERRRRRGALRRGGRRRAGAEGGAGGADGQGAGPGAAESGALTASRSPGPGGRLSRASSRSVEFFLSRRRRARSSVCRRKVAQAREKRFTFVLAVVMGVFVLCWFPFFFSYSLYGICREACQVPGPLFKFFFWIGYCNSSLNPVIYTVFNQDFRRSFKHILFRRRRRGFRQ
Sequence of Dual specificity protein phosphatase 6 (Homo sapiens) (Q16828 whole entry, looked up): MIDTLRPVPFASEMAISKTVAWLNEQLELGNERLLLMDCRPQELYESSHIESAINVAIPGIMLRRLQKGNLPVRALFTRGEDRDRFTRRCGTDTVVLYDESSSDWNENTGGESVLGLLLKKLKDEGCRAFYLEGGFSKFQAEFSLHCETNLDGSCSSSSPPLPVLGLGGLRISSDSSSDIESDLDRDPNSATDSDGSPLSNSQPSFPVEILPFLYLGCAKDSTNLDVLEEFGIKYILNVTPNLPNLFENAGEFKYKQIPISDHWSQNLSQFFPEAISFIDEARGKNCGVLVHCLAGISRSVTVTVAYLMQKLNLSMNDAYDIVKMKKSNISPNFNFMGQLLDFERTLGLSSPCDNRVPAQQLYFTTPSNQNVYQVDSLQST
Sequence of Voltage-gated potassium channel subunit beta-2 (Rattus norvegicus) (P62483 whole entry, looked up): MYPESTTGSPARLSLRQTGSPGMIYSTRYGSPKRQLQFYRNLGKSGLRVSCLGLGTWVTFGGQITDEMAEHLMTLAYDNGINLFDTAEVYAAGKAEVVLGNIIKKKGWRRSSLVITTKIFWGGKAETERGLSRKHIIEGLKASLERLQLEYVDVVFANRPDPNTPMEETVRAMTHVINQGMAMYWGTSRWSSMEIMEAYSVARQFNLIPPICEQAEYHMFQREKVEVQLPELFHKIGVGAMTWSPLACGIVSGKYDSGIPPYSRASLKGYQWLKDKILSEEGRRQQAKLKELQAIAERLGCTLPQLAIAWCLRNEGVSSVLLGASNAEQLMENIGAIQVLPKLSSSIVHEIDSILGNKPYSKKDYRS

Take `CCOC(=O)N1CCN(C(=O)c2cn(CC)c3cc(N4CCN(C)CC4)c(F)cc3c2=O)CC1`: the cell count in assay [1] stood at 544. Moreover, the inhibition is 2.6% (inactive) in [1]; -20.9% (inactive) in [3]; -7.28% (inactive) in [5]; 15.7% (inactive) in assay [10]; 21.5% (inactive) in assay [11]; 21.4% (inactive) in assay [12]. For the same molecule, in assay [2], the inhibition of aggregation is 15.1% (inactive). Besides, the figures for the nuclei count in assay [2] and in assay [3] were 96% and 121%, respectively. For the same molecule, the z-score in [4] (setting [13]) is 0.456; in assay [4] (setting [14]), 0.816; in assay [4] (setting [15]), -1.34. Besides, in assay [6], the fluorescence slope was -0.267 (inactive). In addition, the NADPH fluorescence slope in assay [7] was 1.3e-05 (inactive). Also, the slope in assay [8] was 0.00518 (inactive). Also, in assay [9], the outcome was inactive.
Turning to `O=C(O)c1cc(O)c2c(c1)C(=O)c1cccc(O)c1C2=O`, the cell count in assay [1] came to 610. In addition, the inhibition in assay [1] is -3% (inactive); in assay [3], -98.1% (inactive); in assay [5], 3.45% (inactive); in [10], 2.72% (inactive); in [11], 18% (inactive); in [12], 42.8% (inactive). For the same molecule, the inhibition of aggregation in assay [2] was 26.7% (inactive). Moreover, the nuclei count in assay [2] was found to be 100%; in assay [3], 128%. For the same molecule, the z-score in assay [4] (setting [13]) was 0.571; in [4] (setting [14]), -1.15; in [4] (setting [15]), 1.27. In addition, in assay [6], the fluorescence slope was -0.417 (inactive). In addition, the NADPH fluorescence slope in assay [7] was -1.3e-05 (inactive). The slope in assay [8] is -0.00744 (active). In addition, the call in [9] was inactive.
As for `Nc1nnc(-c2cccc(Cl)c2Cl)c(N)n1`, in [1], the cell count was determined as 697. Further, the inhibition in [1] was -8.4% (inactive); in assay [3], -39.9% (inactive); in [5], 1.48% (inactive); in assay [10] it was -6.28% (inactive) and 7.36% (inactive); in assay [11], -2.35% (inactive); in assay [12], 13.8% (inactive). Moreover, the inhibition of aggregation in assay [2] is 2.2% (inactive). Besides, the figures for the nuclei count in assay [2] and in assay [3] were 112% and 139%, respectively. The z-score in assay [4] (setting [13]) is -0.0756; in assay [4] (setting [14]) it was -0.0257; in assay [4] (setting [15]) it was 1.16. Moreover, the fluorescence slope in assay [6] is -0.527 (inactive). Besides, in [7], the NADPH fluorescence slope is -7.1e-06 (inactive). Further, the slope in assay [8] was 0.00578 (inactive). Also, in assay [9], the call was inactive.
In the case of `CCN(CC)C(=O)CSC1=C(C#N)C(c2ccco2)C(C(=O)OCCOC)=C(C)N1` (stereo not given), the cell count in assay [1] came out at 393. The inhibition in [1] is -8.6% (inactive); in [3], -184% (inactive); in assay [5], -3.98% (inactive); in assay [10], 14% (inactive); in assay [11] it was 2.19% (inactive); in assay [12], 16.7% (inactive). For the same molecule, in assay [2], the inhibition of aggregation is 15.4% (inactive). Also, the nuclei count is 104% in assay [2] and 152% in assay [3]. Also, the z-score in assay [4] (setting [13]) was 0.81; in assay [4] (setting [14]) it was -0.0131; in assay [4] (setting [15]) it was 1.47. Also, the fluorescence slope in assay [6] is -0.378 (inactive). In assay [7], the NADPH fluorescence slope is -3e-05 (inactive). Further, the slope in assay [8] is 0.00415 (inactive). In addition, the outcome in assay [9] was inactive.
As for `Fc1ccccc1-c1nc(NCCCN2CCOCC2)c2ccccc2n1`, the cell count in assay [1] was determined as 480. In addition, the inhibition is -0.7% (inactive) in [1]; -89.4% (inactive) in [3]; 27.5% (inactive) in assay [5]; 7.49% (inactive) in assay [10]; -10.9% (inactive) in assay [11]; -2.43% (inactive) in [12]. The inhibition of aggregation in [2] was -2.8% (inactive). Besides, the nuclei count in assay [2] was 108%; in [3] it was 130%. The z-score in assay [4] (setting [13]) was 0.781; in assay [4] (setting [14]), -1.18; in [4] (setting [15]), -0.632. The fluorescence slope in assay [6] is -0.448 (inactive). In addition, in assay [7], the NADPH fluorescence slope was -1.9e-05 (inactive). Moreover, the slope in assay [8] is 0.00649 (inactive). For the same molecule, in [9], the molecule was called inactive.
For the molecule `CC1(C)Cc2c(C#N)c(SCCC#N)nc(N3CCOCC3)c2CS1`, the cell count in assay [1] came out at 632. Besides, the inhibition in assay [1] is -13% (inactive); in assay [3] it was -104% (inactive); in assay [5] it was 28.6% (inactive); in assay [10], -1.16% (inactive); in [11], 15.2% (inactive); in assay [12] it was 18.7% (inactive). In addition, the inhibition of aggregation in [2] is -5.8% (inactive). Also, the nuclei count in assay [2] was found to be 106%; in assay [3], 132%. Further, the values for the z-score in assay [4] (setting [13]), in [4] (setting [14]) and in assay [4] (setting [15]) were 0.7, -1.52 and -1.34, respectively. Moreover, the fluorescence slope in assay [6] is -0.343 (inactive). The NADPH fluorescence slope in assay [7] is -8.5e-06 (inactive). Further, in assay [8], the slope was 0.0053 (inactive). The call in [9] was inactive.
As for `CC(C)[N+](C)(CCOC(=O)C1c2ccccc2Oc2ccccc21)C(C)C`, the cell count in assay [1] turned out to be 683. Also, the inhibition is -4.8% (inactive) in assay [1]; -133% (inactive) in assay [3]; -2.46% (inactive) in assay [5]; 0.683% (inactive) and 0.468% (inactive) in assay [10]; 20.3% (inactive) in assay [11]; 39.4% (inactive) in assay [12]. For the same molecule, in assay [2], the inhibition of aggregation is -28.8% (inactive). Moreover, the nuclei count in assay [2] worked out at 115%; in assay [3] it was 138%. Also, the z-score in assay [4] (setting [13]) is -0.466; in assay [4] (setting [14]), -0.573; in [4] (setting [15]), 0.578. In [6], the fluorescence slope is -0.487 (inactive). The NADPH fluorescence slope in [7] was 2.5e-06 (inactive). Also, the slope in assay [8] is 0.00524 (inactive). Besides, the molecule was called inactive in assay [9].
Regarding `CCOC(=O)c1c(C)n(C)c2ccc(OC)c(NC(=O)CCN3CCSCC3)c12`, the cell count in assay [1] stood at 476. The inhibition is 3% (inactive) in assay [1]; -134% (inactive) in [3]; -9.66% (inactive) in [5]; 4.14% (inactive) in [10]; 24.4% (inactive) in [11]; 28.3% (inactive) in assay [12]. Moreover, in assay [2], the inhibition of aggregation was 5.7% (inactive). Besides, the nuclei count in assay [2] was found to be 112%; in [3] it was 114%. Moreover, the z-score in assay [4] (setting [13]) was -2.21; in assay [4] (setting [14]), 0.452; in assay [4] (setting [15]), 0.641. Moreover, the fluorescence slope in [6] is -0.464 (inactive). The NADPH fluorescence slope in [7] was -6.9e-05 (inactive). Besides, the slope in [8] was 0.00572 (inactive). Also, in assay [9], the call was inactive.
Turning to `N[C@@H](C(=O)N[C@@H]1C(=O)N2C(C(=O)O)=C(Cl)CS[C@H]12)c1ccccc1`, the cell count in assay [1] was found to be 693. The inhibition was -2% (inactive) in assay [1]; -84.8% (inactive) in assay [3]; 7.39% (inactive) in assay [5]; 21.4% (inactive) in [10]; 12.2% (inactive) in assay [11]; 28.5% (inactive) in [12]. Besides, the inhibition of aggregation in [2] was -5.3% (inactive). Moreover, the nuclei count was 113% in [2] and 122% in [3]. In addition, the z-score in assay [4] (setting [13]) is -0.332; in assay [4] (setting [14]) it was -0.293; in assay [4] (setting [15]), -0.889. The fluorescence slope in assay [6] was -0.441 (inactive). Besides, the NADPH fluorescence slope in [7] was -5.1e-05 (inactive). Also, the slope in assay [8] was 0.00559 (inactive). The result in assay [9] was inactive.
For the molecule `CCc1cn([C@H]2C[C@H](O)[C@@H](CO)O2)c(=O)[nH]c1=O`, the cell count in assay [1] came to 644. Further, the inhibition in assay [1] is -9.9% (inactive); in assay [3] it was -69.2% (inactive); in [5], 9.37% (inactive); in assay [10], 21.4% (inactive); in assay [11] it was 18.1% (inactive); in [12], 34% (inactive). The inhibition of aggregation in [2] was -3.6% (inactive). For the same molecule, the figures for the nuclei count in [2] and in assay [3] were 102% and 120%, respectively. For the same molecule, the z-score in [4] (setting [13]) was -0.967; in [4] (setting [14]), -0.117; in assay [4] (setting [15]), 0.506. The fluorescence slope in assay [6] was -0.477 (inactive). Also, in assay [7], the NADPH fluorescence slope was 5.1e-06 (inactive). The slope in assay [8] is 0.00501 (inactive). Further, the outcome in assay [9] was inactive.

In general, inhibition refers to the drop in the measured response relative to a control, in per cent.

The values are drawn from PubChem BioAssay.
